Assay results taken from PubChem BioAssay (NCI).
This is part of a sample that, as a whole, favours compounds with a hit. Of some 83,000 tested, about 20% had one in any assay.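 Results are percent growth after 48 hours of single-concentration exposure. 100 means growth as in untreated cells, lower positive values show inhibition; negative values down to -100 show cell death.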 Calls of active or inactive are those of the source. How the source made its calls: active means growth percent below 10; inactive means the rest.

Tests used:
Test in all cases: NCI-60 one-dose screen, 48 h (100 = growth as untreated, 0 = no growth, -100 = all killed)
Conditions in all cases: 10 µM unless noted
DU-145 prostate = test system: DU-145 prostate
K-562 leukemia = test system: K-562 leukemia
MALME-3M melanoma = test system: MALME-3M melanoma
MDA-MB-231 breast = test system: MDA-MB-231 breast
SF-268 CNS = test system: SF-268 CNS
SF-295 CNS = test system: SF-295 CNS
SF-539 CNS = test system: SF-539 CNS
UACC-257 melanoma = test system: UACC-257 melanoma
M14 melanoma = test system: M14 melanoma
HCT-15 colon = test system: HCT-15 colon
HT29 colon = test system: HT29 colon
SNB-75 CNS = test system: SNB-75 CNS
SNB-19 CNS = test system: SNB-19 CNS
PC-3 prostate = test system: PC-3 prostate
SK-MEL-5 melanoma = test system: SK-MEL-5 melanoma
UACC-62 melanoma = test system: UACC-62 melanoma
LOX IMVI melanoma = test system: LOX IMVI melanoma
SK-MEL-28 melanoma = test system: SK-MEL-28 melanoma
U251 CNS = test system: U251 CNS

Measured: growth

CCN1C(=O)N(CC)C2C1NN=c1s/c(=C3\C(=O)Nc4ccccc43)c(=O)n12 (configuration not stated)
active: K-562 leukemia 2.13% | SF-295 CNS 8.72% | SF-539 CNS -34.1% | HT29 colon 5.74% | SNB-75 CNS -13.6%
inactive: DU-145 prostate 14.9% | MALME-3M melanoma 19% | MDA-MB-231 breast 25% | SF-268 CNS 67.1% | UACC-257 melanoma 80.4% | M14 melanoma 20.1% | HCT-15 colon 26.8% | SNB-19 CNS 36.5% | PC-3 prostate 22.6% | SK-MEL-5 melanoma 19.5% | UACC-62 melanoma 30.9% | LOX IMVI melanoma 42.2% | SK-MEL-28 melanoma 53%

CCCCc1ccc(Nc2nnc(SCC(=O)NC(=O)NCC)s2)cc1
inactive: DU-145 prostate 104% | K-562 leukemia 91.6% | MALME-3M melanoma 97.2% | MDA-MB-231 breast 88.1% | SF-268 CNS 92.4% | SF-295 CNS 110% | SF-539 CNS 96.4% | UACC-257 melanoma 113% | M14 melanoma 107% | HCT-15 colon 99.9% | HT29 colon 103% | SNB-75 CNS 83% | U251 CNS 96% | PC-3 prostate 91% | SK-MEL-5 melanoma 103% | UACC-62 melanoma 78.2% | LOX IMVI melanoma 94.1% | SK-MEL-28 melanoma 105%

CCC(C)N(CCNc1cc(OC)cc2cccnc12)CCC(C)C (configuration not stated)
inactive: DU-145 prostate 95.6% | K-562 leukemia 83.2% | MALME-3M melanoma 121% | MDA-MB-231 breast 84.5% | SF-268 CNS 78.6% | SF-295 CNS 97% | SF-539 CNS 101% | UACC-257 melanoma 87.3% | M14 melanoma 82.4% | HCT-15 colon 76.6% | HT29 colon 55.6% | SNB-75 CNS 100% | SNB-19 CNS 96.2% | PC-3 prostate 79.3% | SK-MEL-5 melanoma 95.2% | UACC-62 melanoma 94.2% | LOX IMVI melanoma 86% | SK-MEL-28 melanoma 99.7%

COc1c(Cl)cc(Cl)c2ccc(C=C3C(=O)N(C)C(=O)N(C)C3=O)nc12
inactive: DU-145 prostate 108% | K-562 leukemia 100% | MALME-3M melanoma 107% | MDA-MB-231 breast 107% | SF-268 CNS 97.3% | SF-295 CNS 80.3% | SF-539 CNS 98.6% | UACC-257 melanoma 106% | HCT-15 colon 103% | HT29 colon 105% | SNB-75 CNS 98.6% | U251 CNS 110% | PC-3 prostate 99.4% | SK-MEL-5 melanoma 101% | UACC-62 melanoma 102% | LOX IMVI melanoma 101% | SK-MEL-28 melanoma 109%
active: M14 melanoma -15.7%

CCCCCCCCCCCCCCCC(=O)OC[C@@]1(O)C[C@@]23CC[C@@H]4C(C)(C)[C@H](O)CC[C@@]4(C)[C@@H]2CC[C@H]1C3
active: M14 melanoma -30.4%
inactive: DU-145 prostate 108% | K-562 leukemia 98% | MALME-3M melanoma 114% | MDA-MB-231 breast 110% | SF-268 CNS 101% | SF-295 CNS 112% | SF-539 CNS 97.8% | UACC-257 melanoma 110% | HCT-15 colon 107% | HT29 colon 104% | SNB-75 CNS 99.6% | SNB-19 CNS 96.7% | U251 CNS 107% | LOX IMVI melanoma 103% | SK-MEL-28 melanoma 110%

Cc1c2c(cc[n+]1Cc1ccccc1)c1ccc(OCC3CCCCC3)cc1n2CC1CCCCC1
active: DU-145 prostate -100% | K-562 leukemia -45.9% | MALME-3M melanoma -70.3% | MDA-MB-231 breast -92% | SF-268 CNS -98.7% | SF-295 CNS -92.8% | SF-539 CNS -85.2% | UACC-257 melanoma -92.4% | M14 melanoma -84.6% | HCT-15 colon -81.7% | HT29 colon -79% | SNB-75 CNS -87.3% | U251 CNS -92.5% | PC-3 prostate -75.8% | SK-MEL-5 melanoma -100% | UACC-62 melanoma -94% | LOX IMVI melanoma -95.6%

O=S(=O)(NCCNc1nccc(-c2c(-c3ccc(F)c(O)c3)nc3occn23)n1)c1ccccc1
inactive: DU-145 prostate 57.1% | K-562 leukemia 33.6% | MDA-MB-231 breast 27.7% | SF-268 CNS 57% | SF-295 CNS 93.3% | SF-539 CNS 96% | UACC-257 melanoma 25% | M14 melanoma 18.8% | HCT-15 colon 76.6% | HT29 colon 61.5% | SNB-75 CNS 71.9% | SNB-19 CNS 73.8% | PC-3 prostate 55.8% | SK-MEL-5 melanoma 22.8% | LOX IMVI melanoma 33.7% | SK-MEL-28 melanoma 27.3%
active: MALME-3M melanoma -0.538% | UACC-62 melanoma 6.23%

COc1ccc(Cc2nc3cc(OC)c(OC)cc3c(=O)[nH]2)cc1
active: UACC-257 melanoma 4.95%
inactive: DU-145 prostate 39.5% | K-562 leukemia 115% | MALME-3M melanoma 273% | MDA-MB-231 breast 73.3% | SF-268 CNS 30.5% | SF-295 CNS 65.3% | SF-539 CNS 100% | M14 melanoma 48.8% | HCT-15 colon 29.8% | HT29 colon 62.9% | SNB-75 CNS 107% | SNB-19 CNS 81.7% | PC-3 prostate 86.4% | SK-MEL-5 melanoma 90.8% | UACC-62 melanoma 77.6% | LOX IMVI melanoma 61%

O=C(CN1CCOCC1)Nc1ccc2ncnc(Nc3ccc(Oc4cccc(C(F)(F)F)c4)c(Cl)c3)c2c1
inactive: DU-145 prostate 40.8% | K-562 leukemia 35% | MALME-3M melanoma 73.4% | MDA-MB-231 breast 60.1% | SF-268 CNS 59.6% | SF-295 CNS 63.5% | SF-539 CNS 78.8% | UACC-257 melanoma 83.3% | M14 melanoma 64% | HCT-15 colon 52.2% | HT29 colon 54% | SNB-75 CNS 73.7% | SNB-19 CNS 61.9% | U251 CNS 62.4% | UACC-62 melanoma 71% | LOX IMVI melanoma 43.8% | SK-MEL-28 melanoma 77.1%

COc1ccc(-c2nn(Cc3ccccc3)c3c2-c2oncc2CC3)cc1OC
inactive: DU-145 prostate 97.4% | K-562 leukemia 90.5% | MALME-3M melanoma 138% | MDA-MB-231 breast 77.8% | SF-268 CNS 104% | SF-295 CNS 96.5% | SF-539 CNS 93.3% | UACC-257 melanoma 89.9% | M14 melanoma 127% | HCT-15 colon 93.4% | HT29 colon 108% | SNB-75 CNS 105% | SNB-19 CNS 104% | PC-3 prostate 86.6% | SK-MEL-5 melanoma 102% | UACC-62 melanoma 86.8% | LOX IMVI melanoma 86.2% | SK-MEL-28 melanoma 105%

CC(=O)OCC(=O)[C@@]1(O)CC[C@H]2[C@@H]3CC(=C(Br)Br)C4=CC(=O)CC[C@]4(C)[C@H]3C(=O)C[C@@]21C
inactive: DU-145 prostate 107% | K-562 leukemia 102% | MALME-3M melanoma 98.3% | MDA-MB-231 breast 86% | SF-268 CNS 89.8% | SF-295 CNS 76.7% | SF-539 CNS 98.4% | UACC-257 melanoma 67.6% | M14 melanoma 82.3% | HCT-15 colon 94.4% | HT29 colon 92.1% | SNB-75 CNS 81.2% | U251 CNS 82.9% | PC-3 prostate 76.1% | SK-MEL-5 melanoma 95.2% | UACC-62 melanoma 82.5% | LOX IMVI melanoma 97.3% | SK-MEL-28 melanoma 102%

COc1cc(/C=C/C(=O)c2ccc(Nc3ncnc4ccccc34)cc2)cc(OC)c1
active: K-562 leukemia 4.61% | HT29 colon -38.1% | LOX IMVI melanoma 5.65%
inactive: DU-145 prostate 71.7% | MALME-3M melanoma 106% | MDA-MB-231 breast 82.9% | SF-268 CNS 38.1% | SF-295 CNS 60.8% | SF-539 CNS 71.6% | UACC-257 melanoma 93.5% | M14 melanoma 24.7% | HCT-15 colon 45.7% | SNB-75 CNS 70.9% | SNB-19 CNS 62% | U251 CNS 34.2% | UACC-62 melanoma 76.9%

Nc1ncc(C#Cc2cncc(NC(=O)c3cccc(C(F)(F)F)c3)c2)c2cccnc12
inactive: DU-145 prostate 43.7% | MDA-MB-231 breast 36% | SF-268 CNS 58.4% | SF-295 CNS 61.2% | SF-539 CNS 43.8% | UACC-257 melanoma 71.7% | M14 melanoma 18.2% | HCT-15 colon 56.6% | HT29 colon 27.4% | SNB-75 CNS 60.7% | U251 CNS 53.5% | PC-3 prostate 49.9% | SK-MEL-5 melanoma 34% | UACC-62 melanoma 55.7% | SK-MEL-28 melanoma 33.6%
active: K-562 leukemia 7.45% | MALME-3M melanoma -6.22% | LOX IMVI melanoma 5.77%

Cn1c(COC(=O)N2CCCCC2)nc2c(N3CCOCC3)nc(-c3ccccc3)nc21
inactive: SF-295 CNS 21.6% | SNB-19 CNS 17.7%
active: DU-145 prostate -87% | K-562 leukemia 3.43% | MALME-3M melanoma -85.2% | MDA-MB-231 breast -71.6% | SF-268 CNS -78.5% | SF-539 CNS -91.9% | UACC-257 melanoma -76.3% | M14 melanoma -59.8% | HCT-15 colon -43% | HT29 colon -33.4% | SNB-75 CNS -85.4% | U251 CNS -70.9% | SK-MEL-5 melanoma -95.6% | UACC-62 melanoma -92.7% | LOX IMVI melanoma -90.4% | SK-MEL-28 melanoma -96.8%

O=C(N/N=C/c1cccc(O)c1)c1ccccc1Nc1cccc(C(F)(F)F)c1
inactive: DU-145 prostate 88.7% | MALME-3M melanoma 76.3% | MDA-MB-231 breast 73.8% | SF-268 CNS 69.5% | SF-295 CNS 52.2% | SF-539 CNS 103% | UACC-257 melanoma 64.9% | M14 melanoma 58.8% | HCT-15 colon 72.2% | HT29 colon 106% | SNB-75 CNS 79.7% | U251 CNS 82.4% | SK-MEL-5 melanoma 82.5% | UACC-62 melanoma 80.7% | LOX IMVI melanoma 66.7% | SK-MEL-28 melanoma 96.6%

O=C(Nc1sc2c(c1C(=O)O)CCCC2)c1cccc(C(F)(F)F)c1
inactive: DU-145 prostate 94.2% | MALME-3M melanoma 99.9% | MDA-MB-231 breast 94% | SF-268 CNS 94.9% | SF-295 CNS 85.1% | SF-539 CNS 93.4% | UACC-257 melanoma 80.7% | M14 melanoma 98.8% | HCT-15 colon 89.3% | HT29 colon 97.7% | SNB-75 CNS 104% | SNB-19 CNS 100% | U251 CNS 88.3% | PC-3 prostate 90.8% | SK-MEL-5 melanoma 81.2% | UACC-62 melanoma 77.5% | LOX IMVI melanoma 102% | SK-MEL-28 melanoma 94.4%

COc1cc2nnn3c4ncccc4c(N=O)c3c2cc1OC
inactive: DU-145 prostate 102% | MALME-3M melanoma 91.2% | MDA-MB-231 breast 78.6% | SF-268 CNS 30.3% | SF-295 CNS 111% | SF-539 CNS 98.6% | UACC-257 melanoma 76.1% | M14 melanoma 104% | HCT-15 colon 83.4% | HT29 colon 57.5% | SNB-75 CNS 79.8% | SNB-19 CNS 102% | U251 CNS 45.1% | PC-3 prostate 74.8% | SK-MEL-5 melanoma 113% | UACC-62 melanoma 86.3% | LOX IMVI melanoma 58.9% | SK-MEL-28 melanoma 81.4%
